Screening data as filed in PubChem.
CYP2C9 act – CYP2C9 (human) activation | P11712 | recombinant CYP2C9, luciferin-H conversion, luminescence; stronger effect = higher value; factor 1 = untreated enzyme, 0 = blocked | activation factor at 5 µM | 1.4% of 96,000 active | AID 1024;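 active = activation factor of 2 or more for CYP2C9 at a 5 µM dose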
CYP2C19 act – cytochrome P450 2C19 (human) activation. P33261. recombinant CYP2C19, luciferin-H EGE luminescence; stronger effect = higher value; 0 = fully inhibited enzyme, 1 = untreated enzyme. activation factor at 5 µM. 96,000 tested, under 10 active. AID 1025;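 active = activation factor of at least 2 at 5 µM in the primary screen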
Target sequence (P33261 whole entry, looked up): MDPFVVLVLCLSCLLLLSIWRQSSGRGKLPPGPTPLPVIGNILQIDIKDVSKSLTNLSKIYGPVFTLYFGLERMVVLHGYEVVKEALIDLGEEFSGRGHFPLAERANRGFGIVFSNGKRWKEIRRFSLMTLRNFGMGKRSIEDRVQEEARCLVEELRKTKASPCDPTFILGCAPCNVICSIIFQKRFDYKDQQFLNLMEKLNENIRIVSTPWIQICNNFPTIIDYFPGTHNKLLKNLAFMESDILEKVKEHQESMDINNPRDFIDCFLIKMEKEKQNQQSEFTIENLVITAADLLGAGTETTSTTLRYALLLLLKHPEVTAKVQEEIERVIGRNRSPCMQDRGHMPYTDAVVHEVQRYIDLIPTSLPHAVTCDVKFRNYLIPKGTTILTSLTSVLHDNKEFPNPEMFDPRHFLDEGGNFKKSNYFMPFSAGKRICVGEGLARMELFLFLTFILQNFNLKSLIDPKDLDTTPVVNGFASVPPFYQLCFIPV
CYP2C9 inhib – blocks human cytochrome P450 2C9. P11712. CYP2C9 Supersomes, luciferin-H conversion, luminescence. inhibition, % at 5 µM. 20% of 96,000 active. AID 777;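 active = blocking of liver enzyme CYP2C9 beyond about 50% at 5 µM, limit read from the data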
CYP2C19 inhib – blocks human cytochrome P450 2C19; inhibition, % at 5 µM; CYP2C19 Supersomes, luciferin-H EGE luminescence, 30 min; 21% of 96,000 active; P33261;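 active = CYP2C19 inhibition above a set limit at 5 µM in the primary screen, cut at about 50% in these data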
PLAP act – activates human placental alkaline phosphatase. P05187. purified PLAP enzyme, luminescent substrate read-out; stronger effect = higher value. activation fold at 20 µM. 1.2% of 96,000 active. AID 696; in the data active = activation fold above about 2
Hits are given with their value; n = inactive. Only some compounds are listed: those with a hit (about 31% of all), similar ones and a draw of the others.

SMILES	CYP2C9 act	CYP2C19 act	CYP2C9 inhib	CYP2C19 inhib	PLAP act
Cc1ccc(S(=O)(=O)Nc2nc3n(n2)C(c2ccc(Cl)cc2)CC(=O)N3)cc1 (stereo unspecified)	n	n	n	n	n
CCOC(=O)c1sc(-n2[nH]c(C)cc2=O)nc1C	n	n	n	n	n
NC(=O)NC(Cc1ccccc1)C(=O)O (stereo unspecified)	n	n	n	n	n
Cc1ccc(OCC(=O)N2CCCCC2)c(Br)c1	n	n	n	85	n
O=C(CSc1nnnn1-c1ccccc1)Nc1ccc(Cl)cc1	n	n	n	n	n
NC(=O)c1ccc[n+](CC(=O)OCCC23CC4CC(CC(C4)C2)C3)c1	n	n	n	n	n
c1csc(CNCCN2CCOCC2)c1	n	n	n	n	n
O=C(NC1CC1)c1cc(Cl)ccc1[N+](=O)[O-]	n	n	n	n	n
c1ccc(-c2c(-c3ccccc3)n(Cc3ccco3)c3ncnc(NCCCn4ccnc4)c23)cc1	n	n	100	100	n
COc1ccc(/C=C/C(=O)c2sc(-c3ccc(Cl)cc3)nc2C)cc1	n	n	n	n	n
Cc1cc(NCCCn2ccnc2)n2nc(-c3ccc(F)cc3)cc2n1	n	n	98	97	n
CN(C)c1ccc(-c2nn3c(-c4ccc(Cl)cc4)nnc3s2)cc1	n	n	n	n	n
Cc1ccc(S/C=C\C(=O)c2ccccc2)cc1	n	n	n	n	n
COc1ccc(CC(=O)Nc2c3c(nn2-c2cccc(C)c2C)CS(=O)C3)cc1OC (stereo unspecified)	n	n	n	79	n
CCCCC(=O)NC1=NC(=O)C(C)(C)S1	n	n	n	n	n
Cc1ccc(C)c(CSc2nnc(CCN)o2)c1	n	n	74	90	n
O=C1N2c3ccccc3CCc3cccc(c32)C1(O)C(F)(F)F (stereo unspecified)	n	n	n	51.6	n
Cc1ccccc1NCCNc1ccccc1C	n	n	n	83	n
CC(=O)OCCN(Cc1ccccc1)Cc1ccc2c(c1)OCO2	n	n	84	99	n
O=C(c1ccco1)N1CCN(C(=O)c2cc(-c3ccccn3)nc3ccc(Cl)cc23)CC1	n	n	88.5	53.2	n
Cc1cccc(C(=O)N2CCN(c3ccc([N+](=O)[O-])c(N4CCOCC4)c3)CC2)c1	n	n	54	n	n
COc1ccc(CC(=O)NCCN2CCCC2)cc1	n	n	n	n	n
COc1ccc(CNS(=O)(=O)c2cccc(S(=O)(=O)N3CCOCC3)c2)cc1	n	n	n	58	n
CC1(C)CC(=O)C2=C(C1)N(c1ccccc1C#N)C(N)=C(C#N)C2c1cccs1 (stereo unspecified)	n	n	71.3	n	n
COC(=O)c1nn(-c2cccc(C(F)(F)F)c2)c(=O)cc1Sc1ccccn1	n	n	70	56	n
SMILES	CYP2C9 act	CYP2C19 act	CYP2C9 inhib	CYP2C19 inhib	PLAP act
N=C1C(c2ccccc2)=C(O)CN1c1ccc2c(c1)OCO2	n	n	n	n	n
COc1cccc(C(=O)CN(C(=O)c2ccc(Cl)c(Cl)c2)N2C(=O)C3CCCCC3C2=O)c1 (stereo unspecified)	n	n	n	n	n
O=C(Cc1ccccc1)Nc1nonc1NC(=O)c1ccccc1	n	n	70	n	n
COCCN1C(=O)C(CC(=O)Nc2ccc(C(=O)O)cc2)SC1=Nc1ccccc1 (stereo unspecified)	n	n	n	n	n
CCCNC(=O)c1cccc(Cn2nc(C)c(Br)c2C)c1	n	n	63	85	n
COC(=O)C1CSc2[nH]c(=O)sc2C1c1ccc(OC)c(OC)c1 (stereo unspecified)	n	n	n	n	n
COCCN(CCOC)c1nc(S(=O)(=O)c2ccc(C)cc2)c(Cl)s1	n	n	56	81	n
Cn1c2c(c3ccccc31)CCSC2=O	n	n	n	n	n
COc1ccc(Cl)cc1N(CC(=O)Nc1ccc2c(c1)OCCO2)S(C)(=O)=O	n	n	69.0	76.2	n
O=[N+]([O-])c1cc(Br)c(O)c(/C=N/Nc2nnnn2-c2cccc3ccccc23)c1	n	n	100.1	90.6	n
Cc1nc(NC(=O)c2ccccc2)sc1-c1csc(Nc2ccc(Cl)cc2Cl)n1	n	n	n	65	n
CCCCn1c(=O)n(C)c(=O)c2c(C(F)(F)F)cc(-c3ccncc3)nc21	n	n	n	72.9	n
COC(=O)c1cc(NC(=O)Cc2ccc(OC)cc2)cc(C(=O)OC)c1	n	n	84	n	n
Cc1ccc(-c2c(C#N)c(N)n(-c3ccc(C)cc3)c(=O)c2C#N)cc1	n	n	n	n	n
COc1ccc(N(CC(=O)Nc2cccc(C(=O)O)c2)S(=O)(=O)c2c(C)noc2C)cc1	n	n	68	n	n
Cc1ccc2c(c1)N(Cc1ccc3c(c1)OCO3)C(=O)C(C)O2 (stereo unspecified)	n	n	n	61	n
CC(=O)N1CCc2cc(S(=O)(=O)N3CCOCC3)ccc21	n	n	n	n	n
O=C(CCCCn1c(=O)[nH]c2ccccc2c1=O)N1CCN(c2cccc(C(F)(F)F)c2)CC1	n	n	n	62	n
Cc1ccnc(NS(=O)(=O)c2ccc(N)cc2)n1	n	n	n	n	n
O=C(/C=N\O)NCCCNCc1ccccc1	n	n	n	n	n
O=C(NC(=S)NCCN1CCOCC1)c1ccccc1Cl	n	n	n	54	n
O=C(c1ccc(F)cc1)N1CCN(c2ccc([N+](=O)[O-])c(N3CCCCC3)c2)CC1	n	n	62	n	n
O=C(CSc1nnc(-c2cccs2)n1-c1ccccc1)Nc1ccccc1	n	n	n	n	n
CCCc1cc(=O)[nH]c(SCC(=O)N2CCN(S(=O)(=O)c3ccc(C)cc3)C2)n1	n	n	n	n	n
CCc1ccc2c(c1)C(c1cccs1)=NNC(c1cccnc1)=N2	n	n	n	n	n
SMILES	CYP2C9 act	CYP2C19 act	CYP2C9 inhib	CYP2C19 inhib	PLAP act
Cc1ccc(S(=O)(=O)c2nc(NC3CCS(=O)(=O)C3)sc2Cl)cc1 (stereo unspecified)	n	n	n	n	n
CCOC(=O)Nc1sc(C)nc1-c1ccccc1	n	n	n	61	n
CCc1ccc(N2C(=O)C3ON(c4ccccc4)C(c4ccco4)C3C2=O)cc1 (stereo unspecified)	n	n	n	n	n
C=CCn1c(SCC(=O)c2ccc(CNC(C)=O)o2)nc2ccccc2c1=O	n	n	n	n	n
CCOC(=O)NC(=O)CN1C(=O)NC(C)(c2ccccc2)C1=O (stereo unspecified)	n	n	n	n	n
COc1ccc(N2CCN(S(=O)(=O)c3ccc(Br)s3)CC2)cc1	n	n	n	n	n
O=c1c2cnn(-c3ccc(F)cc3)c2ncn1Cc1ccccn1	n	n	n	56.3	n
O=C(Nc1ccc2c(c1)OCO2)Oc1ccccc1	n	n	n	62.2	n
